In the supplement of paper PMC7530171:
“And” between values parts separate entries of the source, which are not always exact repeats. Equal values may be shown once. Where a name gives a salt, the structure may show the parent alone. ± gives the standard deviation.

test system: THP-1 macrophages infected with Mycobacterium tuberculosis H37Rv; assay: intracellular M.tb growth inhibition relative to DMSO (0) and 4 uM bedaquiline (100); higher = stronger inhibition of intracellular bacterial growth; details: 10 µM; 4 days
Method: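 OICR kinase inhibitor library screened in duplicate at 10 uM against THP-1 macrophages (PMA-differentiated) infected with M. tuberculosis H37Rv-pTEC27 (tdTomato RFP), 4 days at 37 C. Rows with complete host cell loss (placeholder inhibition 0, cell loss 100) were removed.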

SMILES | intracellular M.tb growth inhibition
CO[C@H]1C[C@@H]2CC[C@@H](C)[C@@](O)(O2)C(=O)C(=O)N2CCCC[C@H]2C(=O)O[C@H]([C@H](C)C[C@@H]2CC[C@@H](OC(=O)C(C)(CO)CO)[C@H](OC)C2)CC(=O)[C@H](C)/C=C(\C)[C@@H](O)[C@@H](OC)C(=O)[C@H](C)C[C@H](C)/C=C/C=C/C=C/1C [Temsirolimus] | -22.8 ± 24%
CN1CCC(CNc2ccc3ncc(-c4cccc(OC(F)(F)F)c4)n3n2)CC1 | 89.1 ± 24%
CCN(CCCOc1ccc2c(Nc3cc(CC(=O)Nc4cccc(F)c4)[nH]n3)ncnc2c1)CCOP(=O)(O)O | -79.3 ± 96%
CC(C)c1cnn2c(NCc3ccccc3)cc(NCCCCCCN)nc12 [BS-181 hydrochloride] | 3.6 ± 5.1%
CCN(CC)CCCCN1c2ccccc2Oc2ccc(Cl)cc21 [10-DEBC hydrochloride] | 123 ± 1.9%
CN1C(=O)C(Cc2c[nH]c3ccccc23)NC1=S (stereo not given) [Necrostatin-1] | -8.08 ± 36%
Cc1ccc(-n2nc(C(C)(C)C)cc2NC(=O)Nc2ccc(OCCN3CCOCC3)c3ccccc23)cc1 | -1.53 ± 2.2%
O=C1NC(=O)/C(=C/c2ccc3c(c2)OC(F)(F)O3)S1 | 42.5 ± 35%
CCOc1cc(/C=C(\C#N)C(N)=O)cc(CSc2ccccc2)c1O | -116 ± 140%
O=[N+]([O-])c1ccc(-c2nc(-c3ccc(F)cc3)c(-c3ccncc3)[nH]2)cc1 | 36.6 ± 3.6%
Cc1nc2sccn2c(=O)c1CCN1CCC(=C(c2ccccc2)c2ccc(F)cc2)CC1 | 58.1 ± 4.4%
Cc1cc(N2CCOCC2)cc2[nH]c(-c3c(NC[C@@H](O)c4cccc(Cl)c4)cc[nH]c3=O)nc12 | -36.6 ± 15%
Nc1nccc(-c2c(-c3ccc(F)cc3)ncn2C2CCCCC2)n1 | 42.4 ± 13%
O=S(=O)(c1cccc2cnccc12)N1CCCNCC1 [Fasudil HCl] | 6.96 ± 7.6%
COc1nccc(-c2c(-c3ccc(F)cc3)ncn2C2CCC(O)CC2)n1 (stereo not given) | 1.01 ± 15%
C[C@@H](N)[C@H]1CC[C@H](C(=O)Nc2ccncc2)CC1 | -59.3 ± 110%
O=C1NCc2c1c1c3ccccc3[nH]c1c1[nH]c3ccccc3c21 | 37.2 ± 30%
Cc1csc(-c2nnc(Nc3ccc(Oc4ncccc4-c4ccnc(N)n4)cc3)c3ccccc23)c1 | 126 ± 190%
O=C(NOCC1CC1)c1cc(Br)c(F)c(F)c1Nc1ccc(I)cc1Cl | 59.8 ± 16%
Cc1nc(Nc2ncc(C(=O)Nc3c(C)cccc3Cl)s2)cc(N2CCN(CCO)CC2)n1 [Dasatinib] | 47.9 ± 35%

SMILES | intracellular M.tb growth inhibition
COc1cc2c(N3CCN(C(=O)Nc4ccc(OC(C)C)cc4)CC3)ncnc2cc1OCCCN1CCCCC1 | 53 ± 8%
COc1cc(OC2CCN(C)CC2)ccc1Nc1ncc2c(n1)n(C1CCCC1)c(=O)n2C | -17.7 ± 25%
Cn1cc(-c2ccc3nnc(Sc4ccc5ncccc5c4)n3n2)cn1 | -164 ± 130%
O=c1c(-c2ccc(O)cc2)coc2cc(O)cc(O)c12 [Genistein] | 10.7 ± 10%
CC(NC(=O)C(C#N)=Cc1ccc(O)c(O)c1)c1ccccc1 (stereo not given) [Tyrphostin B44] | -7.66 ± 34%
O=C1NC(=O)/C(=C/c2ccc(-c3ccc(F)cc3O)o2)S1 | 25.3 ± 6.9%
CN(C)c1ccc(/C=C2/C(=O)Nc3ccccc32)cc1 | 5.91 ± 3.3%
COc1cc2nccc(Oc3ccc(NC(=O)NC4CC4)c(Cl)c3)c2cc1C(N)=O | -42.3 ± 140%
Cn1cc(-c2cnc3ccc4ccc(CS(=O)(=O)NCc5ccccn5)cc4c(=O)c3c2)cn1 | -162 ± 230%
CCN(CC)CCNC(=O)c1c(C)[nH]c(/C=C2\C(=O)Nc3ccc(F)cc32)c1C [Sunitinib Malate] | -45.8 ± 29%
CCN(CC)CCCCNc1ncc2cc(-c3cc(OC)cc(OC)c3)c(NC(=O)NC(C)(C)C)nc2n1 | 34.4 ± 29%
Cn1c(=O)c(Oc2ccc(F)cc2F)cc2cnc(NC3CCOCC3)nc21 | -140 ± 130%
NS(=O)(=O)c1ccc(Nc2nc(OCC3CCCCC3)c3[nH]cnc3n2)cc1 | 15.4 ± 41%
CO[C@H]1C[C@@H]2CC[C@@H](C)[C@@](O)(O2)C(=O)C(=O)N2CCCC[C@H]2C(=O)O[C@H]([C@H](C)C[C@@H]2CC[C@@H](O)[C@H](OC)C2)CC(=O)[C@H](C)/C=C(\C)[C@@H](O)[C@@H](OC)C(=O)[C@H](C)C[C@H](C)/C=C/C=C/C=C/1C [Rapamycin] | 15.9 ± 11%
Nc1nccc(Oc2ccc(NC(=O)c3c[nH]cc(-c4ccc(F)cc4)c3=O)cc2F)c1Cl | 37 ± 33%
Nc1ncnc2n[nH]c(Nc3ccc(F)cc3)c12 | -2.38% and 4.47%
COc1cc(OC)c(/C=C/S(=O)(=O)Cc2ccc(OC)c(NCC(=O)O)c2)c(OC)c1 | -33.5 ± 120%
COc1cc2ncnc(Nc3cccc(Br)c3)c2cc1OC | -64 ± 39%
Cc1ccc(NC(=O)c2cccc(N(C)C)c2)cc1NC(=O)c1ccc(O)cc1 | 36 ± 37%
COC(=O)Nc1ccc(-c2nc(N3CCOCC3)c3cnn(C4CCN(C(=O)OC)CC4)c3n2)cc1 | -222 ± 330%
